Compounds with a hit are over-represented: about 21% of the library has one in this group of screens.
CHX counter = counter-screen for Shiga toxin inhibitors: cycloheximide protein synthesis inhibition; max response, %; hit rate 12% among 300,000; cell reporter, cycloheximide protein synthesis inhibition counterscreen; in the data active = max response mostly above about 13%, no sharp cut-off; inactive = mostly below about 14%; also: read at 38.3 µM for the half of the compounds with a filed dose; 0% is about no effect
NS1 inh = influenza NS1 inhibition; Potency, µM (highest dose often 46.1 µM), for inactives: at the highest dose activity, positive = more growth; hit rate 0.4% among 270,000; AID 2326; calls by dose curve; also: potency is read from the fitted curve at half-maximal effect; actives are rising curves; nearly all actives have a fitted effect of over 50% in size
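OD600 was taken as the measure of yeast growth restored by compound in an NS1-expressing S. cerevisiae strain. Cells had been washed out of glucose medium and diluted 1:100 into galactose -URA medium, pH 6.0.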
Pf growth 48h = P. falciparum growth inhibition at 48 hours (one generation); hit rate 5.9% among 310,000; Potency, µM (doses to about 28.7 µM), inactives show at the top dose activity change, negative = inhibition, actives largely listed as inhibitors; AID 504832; P. falciparum luciferase growth in erythrocytes, 48 h; also: potency is read from the fitted curve at half-maximal effect; % is scaled to controls: 0 for no effect and ±100 for the full control effect
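Here the parasites carry a stable luciferase gene and grow inside erythrocytes in Albumax-based RPMI medium with compound for one erythrocytic cycle. Activity is scored as loss of luminescent signal.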
Pf growth 96h = P. falciparum growth inhibition at 96 hour, primary screen for plastid delayed-death inhibitors | P. falciparum luciferase reporter growth, 96 h | Potency, µM (doses to about 28.7 µM), for inactives: top-dose activity change, negative = inhibition, usual class: inhibitors | hit rate 6.9% among 320,000; also: potency is read from the fitted curve at half-maximal effect; % is scaled to controls: 0 for no effect and ±100 for the full control effect
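Delayed-death screen, second-generation endpoint: infected erythrocytes, 2% hematocrit, 0.05% parasitemia final; 96 hours at 37 C, 5% CO2; luciferase detection reagent; luminescence decrease equals reduced growth.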
Shiga toxin inh = inhibitors of Shiga toxin in Vero cells. hit rate 9.2% among 290,000. Vero cells, Shiga toxin protein synthesis inhibition reporter. inhibition, % at 38.7 µM; in the data active = inhibition mostly above about 28%, no sharp cut-off; inactive = mostly below about 43%; also: 0% is about no effect
Sm TGR block = blocks Schistosoma mansoni thioredoxin glutathione reductase; Potency, µM (doses to about 114 µM), for the others: at the top dose activity change, negative = inhibition, usual class: inhibitors; AID 485364; purified TGR, DTNB reduction, TNB absorbance 405 nm; hit rate 3% among 360,000; also: potency is read from the fitted curve at half-maximal effect; % is scaled to controls: 0 for no effect and ±100 for the full control effect; nearly all actives have a fitted effect of over 60% in size
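TGR 20 nM + NADPH 100 uM (dispensed conc.), cpd preinc 15 min RT; start with NADPH (500 uM addition) then DTNB (15 mM addition). Kinetic TNB absorbance, 405 nm filter. Four-parameter Hill fit across titration.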
* hit, by the source's call; i = inactive; ? = inconclusive; nt = not tested or not shown; + = active, no number; [ ] = remark or other dose. Unless noted, calls follow the shape of the dose curve; as a rule, active = well fitted curve in the direction sought with a large enough effect; inconclusive = small, poorly fitted or top-dose-only effect, or another doubt; inactive = no such curve, though single readings can be large; an effect the other way counts as inactive or inconclusive.

SMILES	CHX counter	NS1 inh	Pf growth 48h	Pf growth 96h	Shiga toxin inh	Sm TGR block
COc1cccc(CN(C)C(=O)c2ccc(COc3ccc(Cl)cc3)cc2)c1OC	67*	-56%	37%	5%	87*	19%
CCN(CC)c1ccc(NC2CC(=O)N(CCc3ccc(OC)cc3)C2=O)cc1 (centres undefined)	-2	8%	4.7µM*	1.9µM*	2	10µM*
Cc1ccc(NC(=O)CSc2ccc(-c3ccco3)nn2)c(C)c1	27	nt	7%	0%	14	28µM*
C#CCOCCOCCOCCNc1nc(N2CCN(C(=O)[C@H](CCCCN)n3cc([C@@H](N)C(C)CC)nn3)CC2)nc(N2CCN(C(=O)[C@H](Cc3ccc(O)cc3)n3cc([C@@H](N)CC(C)C)nn3)CC2)n1 (some centres undefined)	-3	-1%	7%	11%	-12	2%
CCOc1cccc2cc(C(=O)N3CC(C)OC(C)C3)c(=O)oc12 (centres undefined)	-2	-34%	5%	6.6µM*	-10	10%
N#Cc1ccc(-c2ccc(C3Nc4ccccc4C(=O)N3O)o2)cc1 (centres undefined)	nt	nt	?	?	nt	5µM*
COc1cc(NC(=O)CSc2nc3c(c(=O)n(C)c(=O)n3C)n2C)cc(OC)c1	-5	3%	22%	53%	-2	-2%
COc1ccccc1-n1c(O)c(/C=N/NC(=S)Nc2ccccc2)c(=O)[nH]c1=S	22*	9%	48%	11%	32	11µM*
COc1ccccc1CN1CCNC(=O)C1CC(=O)NCCOc1cccnc1 (centres undefined)	-2	5%	31%	?	-3	-24%
COc1ccc(C(=O)N=c2sccn2C)cc1	33*	nt	188%	203%	71*	0%
O=C(Nc1ccnn1C1CCN(Cc2ccn[nH]2)CC1)c1ccccc1	1	-4%	7%	3%	-26	-13%
O=C(c1cccn2c(=O)c3cc(Cl)ccc3nc12)N1CCOCC1	6	-1%	13µM*	10µM*	-7	-20%
O=C(/C=C/c1ccc(N2CCCCC2)c([N+](=O)[O-])c1)c1ccc(O)cc1	47*	-5%	?	?	55*	4%
COc1ccc(CCNc2ncnc3sc(C)cc23)cc1OC	1	-53%	5.2µM*	60%	-1	-16%
NNC(=O)c1ccccc1OCCOc1ccccc1	-3	9%	0%	-9%	6	14%
O=Cc1c[nH]c2ccc(C(=O)c3ccccc3)cc12	32*	-10%	-1%	7%	nt	-1%
Cc1nc(-c2cccc(NC(=O)C3CCCCC3)c2)cs1	9	-8%	-1%	?	36*	-8%
Cn1ccsc1=NC(=O)c1ccccc1F	16	nt	-13%	?	41	11%
Cc1cc(C)c(OCC(=O)OCCNC(=O)c2cccnc2)c(C)c1	-4	3%	7%	-1%	-5	35µM*
Cc1ccc(-c2nnn(CCC(=O)NC(C)(C)C)n2)cc1	32*	-7%	125%	5%	52*	-18%
Cc1ccc(/C=C/C(=O)N2CCCC(C)C2)cc1 (centres undefined)	64*	-4%	235%	2%	+	3%
O=c1c2ccccc2cnn1CCOc1cccc(Br)c1	51*	-13%	?	9.3µM*	120*	-12%
Cc1ccccc1NC(=O)CSc1ccc(-c2cccs2)nn1	nt	nt	nt	nt	nt	4%
Cc1ccc(Cl)cc1N1CCN(C(=O)Cn2c(-c3cccs3)cc3cc(F)ccc32)CC1	nt	nt	nt	nt	nt	2%
O=c1c2c([nH]c3ccccc13)CCCCC2	-5	-70%	1.7µM*	1.7µM*	-6	5%
SMILES	CHX counter	NS1 inh	Pf growth 48h	Pf growth 96h	Shiga toxin inh	Sm TGR block
COC(=O)c1ccc(NC(=O)C(=O)c2cccn2C)cc1	29*	nt	307%	i	54*	1%
C[C@H](NC(=O)c1[nH]cnc1C(=O)Nc1ccc(CNC(=O)OC(C)(C)C)cc1)C(=O)OCc1ccccc1	-3	-35%	9.3µM*	30%	-8	9%
COc1ccc(/C=N/N=C2\SCC(=O)N2c2c(C)n(C)n(-c3ccccc3)c2=O)cc1OC	-1	?	13µM*	?	13	-6%
O=[N+]([O-])c1cc(-c2nc(-c3ccccc3)no2)ccc1NC1CCCC1	nt	nt	nt	nt	nt	-7%
COc1ccc(NC(=O)CCS(=O)(=O)c2ccccc2)c(OC)c1	15*	-7%	17%	-28%	36*	-19%
O=C(O)c1cccc([N+](=O)[O-])c1C(=O)Nc1cccc2ccccc12	20*	3%	-7%	53%	nt	-24%
Cc1ccc(C(=O)Nc2ccccc2)cc1S(=O)(=O)Nc1ccc(Br)cc1	nt	nt	nt	nt	nt	2%
Cc1cn(C)c(CC(=O)N2CCN(c3cccc(C(F)(F)F)c3)CC2)c1C(=O)O	nt	nt	nt	nt	nt	7%
COc1ccc(C)cc1NC(=O)C1CCN(S(=O)(=O)c2cc(Br)cc3c2N(C(C)=O)CC3)CC1	nt	nt	nt	nt	nt	-2%
COc1cc(OC)cc(-c2nc3cc(C)ccc3o2)c1	58*	-33%	173%	12%	104*	7%
Cc1oc2c(c1C(=O)O)C(=O)c1ccccc1C2=O	13	3%	?	?	45	-32%
CCOc1ccccc1NC(=O)C(C)N(c1ccccc1)S(C)(=O)=O (centres undefined)	nt	nt	nt	nt	nt	1%
CCC(=O)Nc1ccc(C(=O)Nc2cccnc2)cc1	15*	-2%	41%	nt	37*	6%
CS(=O)(=O)c1ccc2nc(NC(=O)CCNC(=O)c3ccc([N+](=O)[O-])cc3)sc2c1	nt	nt	?	0.74µM*	nt	-14%
CCCCCCCCCn1c2c(c(=N)c3c1CCC3)CCCC2	-8	-60%	?	27%	-53	0%
CCOc1ccc(OCCn2nnc3ccccc3c2=O)cc1	37*	nt	354%	116%	59*	-7%
CCOC(=O)Cc1csc(NC(=O)Nc2cccc(Cl)c2)n1	8.9*	2%	12%	-27%	26	-9%
CCOC(=O)N1CCN(C(=O)C(C)N(c2ccc(Oc3ccccc3)cc2)S(C)(=O)=O)CC1 (centres undefined)	-1	-27%	12µM*	?	-2	0%
CC(=O)c1ccc(NC(=O)CSc2nc(=O)cc(N)n2-c2ccccc2)cc1	33*	-1%	29%	7%	91*	8%
CCn1cc(Br)c(C(=O)Nc2ccc(C(=O)OC(C)C)cc2)n1	36	-11%	?	nt	55	-23%
COc1cccc(NC(=O)Cc2nnc(SCC(=O)NC3=NCCS3)n2C)c1	0	3%	-17%	17%	18	10%
Cc1ccc(C(=O)CNc2ccc(C)cc2C)cc1	13*	-11%	63%	?	nt	-8%
Cc1cccc(C(=O)NCCNC(=O)c2cccc(C)c2)c1	-1	3%	28%	-15%	-10	1%
COCCn1c(SCC(=O)N(C)C2CCS(=O)(=O)C2)nc2ccccc2c1=O (centres undefined)	2	4%	-2%	14%	-18	nt

Assay outcomes deposited in PubChem by National Center for Advancing Translational Sciences (NCATS).
